{"source": "the supplement of paper PMC8728848", "assay_in_all_cases": "glycan array binding signal (z-score within array); higher = stronger binding", "conditions_in_all_cases": "glycan notation: IUPAC condensed, linker removed", "key": {"[1]": {"molecular_target": "Fuc(a1-2)Gal(b1-3)GalNAc(b1-4)[Neu5Ac(a2-3)]Gal(b1-4)Glc", "outline": "(§1)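 Glycan array data were curated from 3228 arrays in the Consortium for Functional Glycomics database and kept only where the protein sequence was available. Glycan names were converted to IUPAC-condensed notation, and columns mapping to the same glycan were averaged. The binding signal is a within-array Z-score, averaged across arrays of the same protein sequence at different concentrations or buffers and across linkers. Negative Z-scores can be read as non-binding.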"}, "[2]": {"molecular_target": "Fuc(a1-2)Gal(b1-3)[Fuc(a1-4)]GlcNAc", "outline": "as §1"}, "[3]": {"molecular_target": "Fuc(a1-2)Gal(b1-4)[Fuc(a1-3)]GlcNAc(b1-2)Man(a1-3)[Fuc(a1-2)Gal(b1-4)[Fuc(a1-3)]GlcNAc(b1-2)Man(a1-6)]Man(b1-4)GlcNAc(b1-4)GlcNAc", "outline": "as §1"}, "[4]": {"molecular_target": "Fuc(a1-2)[Gal(a1-3)]Gal(b1-4)Glc", "outline": "as §1"}, "[5]": {"molecular_target": "Fuc(a1-2)[Gal(a1-3)]Gal(b1-4)GlcNAc", "outline": "as §1"}, "[6]": {"molecular_target": "Fuc(a1-3)[Gal(b1-4)]GlcNAc(b1-4)Gal(b1-4)[Fuc(a1-3)]GlcNAc(b1-4)Gal(b1-4)[Fuc(a1-3)]GlcNAc", "outline": "as §1"}, "[7]": {"molecular_target": "Fuc(a1-3)[Gal3S(b1-4)]GlcNAc6S", "outline": "as §1"}, "[8]": {"molecular_target": "Fuc(a1-4)GlcNAc", "outline": "as §1"}, "[9]": {"molecular_target": "Gal(a1-3)Gal", "outline": "as §1"}, "[10]": {"molecular_target": "Gal(a1-3)Gal(b1-3)[Fuc(a1-4)]GlcNAc(b1-2)Man(a1-3)[Gal(a1-3)Gal(b1-3)[Fuc(a1-4)]GlcNAc(b1-2)Man(a1-6)]Man(b1-4)GlcNAc(b1-4)GlcNAc", "outline": "as §1"}, "[11]": {"molecular_target": "Gal(a1-3)Gal(b1-4)GlcNAc(b1-3)GalNAc", "outline": "as §1"}, "[12]": {"molecular_target": "Gal(b1-3)GlcNAc(b1-3)Gal(b1-4)GlcNAc(b1-6)[Gal(b1-3)GlcNAc(b1-3)]Gal(b1-4)Glc", "outline": "as §1"}, "[13]": {"molecular_target": "Gal(b1-3)[Fuc(a1-4)]GlcNAc(b1-3)Gal(b1-4)[Fuc(a1-3)]GlcNAc", "outline": "as §1"}, "[14]": {"molecular_target": "Gal(b1-3)[Neu5Ac(a2-6)]GalNAc", "outline": "as §1"}, "[15]": {"molecular_target": "Gal(b1-4)GlcNAc(b1-3)[Gal(b1-4)GlcNAc(b1-6)]Gal(b1-4)GlcNAc", "outline": "as §1"}, "[16]": {"molecular_target": "Gal(b1-4)GlcNAc(b1-6)[Gal(b1-3)]GalNAc", "outline": "as §1"}, "[17]": {"molecular_target": "GalNAc(b1-4)GlcNAc(b1-2)Man(a1-3)[GalNAc(b1-4)GlcNAc(b1-2)Man(a1-6)]Man(b1-4)GlcNAc(b1-4)GlcNAc", "outline": "as §1"}, "[18]": {"molecular_target": "GlcNAc(a1-4)Gal(b1-4)GlcNAc(b1-3)Gal(b1-4)[Fuc(a1-3)]GlcNAc(b1-3)Gal(b1-4)[Fuc(a1-3)]GlcNAc", "outline": "as §1"}, "[19]": {"molecular_target": "GlcNAc(b1-2)Gal(b1-3)GalNAc", "outline": "as §1"}, "[20]": {"molecular_target": "GlcNAc(b1-3)Gal(b1-3)GalNAc", "outline": "as §1"}, "[21]": {"molecular_target": "GlcNAc(b1-3)GalNAc", "outline": "as §1"}, "[22]": {"molecular_target": "Man(a1-2)Man(a1-3)[Man(a1-6)]Man(a1-6)[Man(a1-2)Man(a1-3)]Man(b1-4)GlcNAc(b1-4)GlcNAc", "outline": "as §1"}, "[23]": {"molecular_target": "Man(a1-3)[Man(a1-6)]Man(a1-6)[Man(a1-3)]Man", "outline": "as §1"}, "[24]": {"molecular_target": "Neu5Ac(a2-3)Gal(b1-3)GlcNAc(b1-3)Gal(b1-4)GlcNAc", "outline": "as §1"}, "[25]": {"molecular_target": "Neu5Ac(a2-3)Gal(b1-4)GlcNAc(b1-3)Gal(b1-4)GlcNAc(b1-3)Gal(b1-4)GlcNAc", "outline": "as §1"}, "[26]": {"molecular_target": "Neu5Ac(a2-3)Gal(b1-4)GlcNAc(b1-3)Gal(b1-4)[Fuc(a1-3)]GlcNAc", "outline": "as §1"}, "[27]": {"molecular_target": "Neu5Ac(a2-3)Gal(b1-4)[Fuc(a1-3)]GlcNAc(b1-3)GalNAc", "outline": "as §1"}, "[28]": {"molecular_target": "Neu5Ac(a2-6)Gal(b1-4)GlcNAc(b1-2)Man(a1-3)[Neu5Ac(a2-6)Gal(b1-4)GlcNAc(b1-2)Man(a1-6)]Man(b1-4)GlcNAc(b1-4)GlcNAc", "outline": "as §1"}, "[29]": {"molecular_target": "Neu5Ac(a2-6)Gal(b1-4)GlcNAc(b1-2)Man(a1-6)[GlcNAc(b1-2)Man(a1-3)]Man(b1-4)GlcNAc(b1-4)GlcNAc", "outline": "as §1"}, "[30]": {"molecular_target": "Neu5Ac(a2-6)Gal(b1-4)GlcNAc(b1-3)GalNAc", "outline": "as §1"}}, "note": "This excerpt belongs to a sample that is enriched for the strongest signals."}
{"binder": "PEB3 (Campylobacter jejuni), Q0PBL7 (protein) MKKIITLFGACALAFSMANADVNLYGPGGPHTALKDIANKYSEKTGVKVNVNFGPQATWFEKAKKDADILFGASDQSALAIASDFGKDFNVSKIKPLYFREAIILTQKGNPLKIKGLKDLANKKVRIVVPEGAGKSNTSGTGVWEDMIGRTQDIKTIQNFRNNIVAFVPNSGSARKLFAQDQADAWITWIDWSKSNPDIGTAVAIEKDLVVYRTFNVIAKEGASKETQDFIAYLSSKEAKEIFKKYGWRE", "values": [{"measurement": "glycan array binding signal (z-score)", "setting": "[1]", "result": 0.671}, {"measurement": "glycan array binding signal (z-score)", "setting": "[2]", "result": 7.5}, {"measurement": "glycan array binding signal (z-score)", "setting": "[3]", "result": 4.64}, {"measurement": "glycan array binding signal (z-score)", "setting": "[4]", "result": -1.35}, {"measurement": "glycan array binding signal (z-score)", "setting": "[5]", "result": 0.283}, {"measurement": "glycan array binding signal (z-score)", "setting": "[6]", "result": 0.144}, {"measurement": "glycan array binding signal (z-score)", "setting": "[7]", "result": 0.696}, {"measurement": "glycan array binding signal (z-score)", "setting": "[8]", "result": -0.82}, {"measurement": "glycan array binding signal (z-score)", "setting": "[9]", "result": -0.384}, {"measurement": "glycan array binding signal (z-score)", "setting": "[10]", "result": 4.25}, {"measurement": "glycan array binding signal (z-score)", "setting": "[11]", "result": 0.06}, {"measurement": "glycan array binding signal (z-score)", "setting": "[12]", "result": -0.921}, {"measurement": "glycan array binding signal (z-score)", "setting": "[13]", "result": -0.524}, {"measurement": "glycan array binding signal (z-score)", "setting": "[14]", "result": -1.27}, {"measurement": "glycan array binding signal (z-score)", "setting": "[15]", "result": -0.199}, {"measurement": "glycan array binding signal (z-score)", "setting": "[16]", "result": 0.227}, {"measurement": "glycan array binding signal (z-score)", "setting": "[17]", "result": 4.25}, {"measurement": "glycan array binding signal (z-score)", "setting": "[18]", "result": 3.7}, {"measurement": "glycan array binding signal (z-score)", "setting": "[19]", "result": -0.834}, {"measurement": "glycan array binding signal (z-score)", "setting": "[20]", "result": 2.96}, {"measurement": "glycan array binding signal (z-score)", "setting": "[21]", "result": -0.715}, {"measurement": "glycan array binding signal (z-score)", "setting": "[22]", "result": -0.005}, {"measurement": "glycan array binding signal (z-score)", "setting": "[23]", "result": -1.11}, {"measurement": "glycan array binding signal (z-score)", "setting": "[24]", "result": -0.117}, {"measurement": "glycan array binding signal (z-score)", "setting": "[25]", "result": -1.17}, {"measurement": "glycan array binding signal (z-score)", "setting": "[26]", "result": 0.473}, {"measurement": "glycan array binding signal (z-score)", "setting": "[27]", "result": 4.53}, {"measurement": "glycan array binding signal (z-score)", "setting": "[28]", "result": 0.39}, {"measurement": "glycan array binding signal (z-score)", "setting": "[29]", "result": -0.237}, {"measurement": "glycan array binding signal (z-score)", "setting": "[30]", "result": -0.21}]}
